This note sets out measurements from PubChem BioAssay (EPA / NIEHS).

The term AC50 denotes the concentration at which the activity in the assay is half-maximal.

Inconclusive results are not listed. Active and inactive are the calls of the source. How the source made its calls, unless noted: active means hit-call score of the fitted dose curve at least 0.9, where 1 is the maximum; inactive means score below 0.9.

Tested on in the first assay: not listed separately
Nature of the assay: CCTE_Shafer_MEA_dev_active_electrodes_number: CCTE's Neural Network Formation Assay for Number of Active Electrodes, Shafer Lab (AID 2284040; active means hit-call score of the fitted dose curve at least 0.9, where 1 is the maximum;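 on AC50: potency for loss of active electrodes versus DMSO so lower counts are hits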). A digest of the protocol: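 Primary rat cortical neurons on 16-electrode MEA wells, exposed from day 0 through day 12 with compound renewed at DIV 5 and 9 feeds. Active electrodes (mean firing ≥5 spikes/min) counted at DIV 5, 7, 9, 12; trapezoidal AUC across days, loss-of-signal versus DMSO.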
Consider `O=C1CCC(N2C(=O)c3ccccc3C2=O)C(=O)N1` (stereo unspecified), for which the call was inactive.
With `CCC(C)(C)C(=O)O[C@H]1C[C@@H](C)C=C2C=C[C@H](C)[C@H](CC[C@@H]3C[C@@H](O)CC(=O)O3)[C@H]21`, the AC50 is 0.801 µM (active).
For `NC(=O)NO`, the compound was called inactive.
As to `COc1ccc(-n2nc(C(F)F)cc2-c2ccc(S(C)=O)cc2)cc1` (stereo unspecified), the AC50 is 10 µM (active).
The same measure, in the same setting: under `CNCc1ccc(NC(=O)c2c[nH]c3c2C(=O)CCC3)cc1` stands 1.98 µM (active).
Turning to `Nc1nc2ncc(CNc3ccc(C(=O)N[C@@H](CCC(=O)O)C(=O)O)cc3)nc2c(=O)[nH]1`, the outcome was inactive.
The same measure, in the same setting: the result for `CC[C@H]1OC(=O)[C@H](C)[C@@H](O[C@H]2C[C@@](C)(OC)[C@@H](O)[C@H](C)O2)[C@H](C)[C@@H](O[C@@H]2O[C@H](C)C[C@H](N(C)C)[C@H]2O)[C@](C)(O)C[C@@H](C)C(=O)[C@H](C)[C@@H](O)[C@]1(C)O` reads “inactive”.
Turning to `CC[C@H](C)C(=O)O[C@H]1C[C@@H](C)C=C2C=C[C@H](C)[C@H](CC[C@@H]3C[C@@H](O)CC(=O)O3)[C@H]21`, the AC50 is 1.76 µM (active).
Turning to `O=P(OC(CCl)CCl)(OC(CCl)CCl)OC(CCl)CCl`, the call was inactive.
With `Cn1c(=O)c2c(ncn2C)n(C)c1=O`, the call was inactive.

Another assay deals with Estrogen receptor (Homo sapiens) (UniProt P03372). Description: CCTE_Deisenroth_AIME_384WELL_LUC_Shift: CCTE's 384-well Estrogen Receptor Transactivation Assay with AIME metabolic competence data shift (ERTA luciferase; difference in metabolism positive and negative), Deisenroth Lab (AID 2284041).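 Further: shift is response with S9 minus without S9 so positive means metabolism raised ER signal.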 Put shortly: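 Chemicals (0.002–200 uM, 10 points) pre-incubated 2 h with alginate-encapsulated induced male Sprague Dawley rat liver S9 or S9-free, then medium applied 24 h to VM7Luc4E2 cells; luciferase. Endpoint is per-concentration difference, S9-positive minus negative.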
Sequence of Estrogen receptor (Homo sapiens) (P03372 whole entry, looked up): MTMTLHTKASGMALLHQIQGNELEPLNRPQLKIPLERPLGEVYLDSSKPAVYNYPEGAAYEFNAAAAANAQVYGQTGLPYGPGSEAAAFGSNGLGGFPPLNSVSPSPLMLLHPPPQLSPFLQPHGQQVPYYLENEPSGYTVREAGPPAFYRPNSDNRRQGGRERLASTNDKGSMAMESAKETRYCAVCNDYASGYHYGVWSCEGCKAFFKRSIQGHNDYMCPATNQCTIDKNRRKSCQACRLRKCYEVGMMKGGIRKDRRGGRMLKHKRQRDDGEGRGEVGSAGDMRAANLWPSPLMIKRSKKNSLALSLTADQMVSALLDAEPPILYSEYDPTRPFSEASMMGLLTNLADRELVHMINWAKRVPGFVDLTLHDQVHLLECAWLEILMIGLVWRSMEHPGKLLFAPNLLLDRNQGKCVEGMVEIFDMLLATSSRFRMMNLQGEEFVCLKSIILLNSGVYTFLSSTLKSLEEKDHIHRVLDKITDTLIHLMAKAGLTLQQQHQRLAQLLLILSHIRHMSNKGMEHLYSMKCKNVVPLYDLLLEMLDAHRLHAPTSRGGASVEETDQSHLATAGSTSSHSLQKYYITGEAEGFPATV
Regarding `CC(C)CCO`, the result was inactive.
Same read-out and setting: the result for `Cc1ccc(N)cc1O` reads “inactive”.
As to `Cn1c(=O)cc(Oc2ccc(F)cc2F)c2cnc(NCC(C)(C)O)nc21`, the concentration at half-maximal activity (AC50) is 79.3 µM (active).
With `Nc1ccc(Nc2ccccc2)cc1`, the outcome was inactive.
On the same count and under the same terms, under `COc1cccc(-c2ccc(/C=C\CN3CCCCCC3)cc2Cl)c1` stands “inactive”; under `CCCCCCCCO`, “inactive”; under `COc1ccc2sc(C(=O)Nc3nnn[nH]3)c(OC(C)C)c2c1`, “inactive”.
On the same count and under the same terms, under `O=c1[nH]c2ccc(S(=O)CCN3CCC(Cc4ccc(F)cc4)CC3)cc2o1` (stereo unspecified) stands “inactive”; under `C=CC(=C)CCC=C(C)C`, “inactive”.
Still for that read-out and setting: the result for `CCCC(=O)OCC` reads “inactive”.
On to `O=C(O)c1cccc(Oc2ccccc2)c1`, for which the result was inactive.

Tested on in the next assay: not listed separately
Nature of the assay: CCTE_Shafer_MEA_dev_burst_rate: CCTE's Neural Network Formation Assay for Burst Rate, Shafer Lab (AID 2284042). A digest of the protocol:
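Exposure ran continuously over 12 days of network development in rat cortical cultures, with compound refreshed during full media changes on DIV 5 and 9. Single-electrode bursts per recording time, well-mean over active electrodes, trapezoidal AUC across days 5–12, fitted downward relative to DMSO.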
Take `O=C1CCC(N2C(=O)c3ccccc3C2=O)C(=O)N1` (stereo unspecified): the compound was classed as inactive.
The same measure, in the same setting: under `CCC(C)(C)C(=O)O[C@H]1C[C@@H](C)C=C2C=C[C@H](C)[C@H](CC[C@@H]3C[C@@H](O)CC(=O)O3)[C@H]21` stands “inactive”; under `NC(=O)NO`, “inactive”; under `COc1ccc(-n2nc(C(F)F)cc2-c2ccc(S(C)=O)cc2)cc1` (stereo unspecified), “inactive”.
The same measure, in the same setting: under `CNCc1ccc(NC(=O)c2c[nH]c3c2C(=O)CCC3)cc1` stands “inactive”.
Same read-out and setting: the result for `Nc1nc2ncc(CNc3ccc(C(=O)N[C@@H](CCC(=O)O)C(=O)O)cc3)nc2c(=O)[nH]1` reads “inactive”; that for `CC[C@H]1OC(=O)[C@H](C)[C@@H](O[C@H]2C[C@@](C)(OC)[C@@H](O)[C@H](C)O2)[C@H](C)[C@@H](O[C@@H]2O[C@H](C)C[C@H](N(C)C)[C@H]2O)[C@](C)(O)C[C@@H](C)C(=O)[C@H](C)[C@@H](O)[C@]1(C)O`, “inactive”.
Regarding `CC[C@H](C)C(=O)O[C@H]1C[C@@H](C)C=C2C=C[C@H](C)[C@H](CC[C@@H]3C[C@@H](O)CC(=O)O3)[C@H]21`, the compound was classed as inactive.
The same measure, in the same setting: the result for `O=P(OC(CCl)CCl)(OC(CCl)CCl)OC(CCl)CCl` reads “inactive”; that for `Cn1c(=O)c2c(ncn2C)n(C)c1=O`, “inactive”.
